# Measured values from PubChem BioAssay (NCATS).
# Unmarked numbers belong to inactive results. The source made the active and inactive calls. Calls follow the shape of the dose curve; as a rule, active = well fitted activation curve with a large enough effect; inconclusive = small, poorly fitted or top-dose-only effect; inactive = flat fitted curve, though single readings scatter.
# Test: Cellular Toxicity (caspase-3) HepG2 (AID 654);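 also: cells exposed to compound for 16 hours before reading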
# Settings: HepG2 caspase-3 activation, luminescence, 0% = DMSO only, 100% = tamoxifen; series mostly up to 92.2 µM; caspase-3 activation: at the top concentration
# Description: NIH Chemical Genomics Center [NCGC]
# NIH Molecular Libraries Screening Centers Network [MLSCN]
# National Institutes of Environmental Health Sciences [NIEHS]
# National Toxicology Program [NTP]
# We have developed a 1536-well cell-based assay for quantitative high throughput screening (qHTS) against a number of cell lines to determine in vitro caspase 3/7 of small molecules. This particular assay uses the HepG2 cell line which is derived from human hepatocellular carcinoma.
# NCGC Assay Protocol Summary:
# The Caspase-Glo 3/7 assay (Promega) is a homogeneous method to measure caspase-3 and caspase-7 activities in cultured cells. The quantitation of caspase 3/7 activity is based on the cleavage of a peptide-aminoluciferin substrate. After caspase cleaves the substrate the free aminoluciferin is liberated and serves as the substrate of luciferase, which generates the light. The luminescent signal is proportional to amount of caspase 3/7 activity present.
# Using the Caspase-Glo 3/7 assay, the amount of caspase 3/7 activity was measured in the HepG2 cell line with complete culture medium following compound treatment for 16 hours. The assay was performed in opaque white 1536-well plates. In the screen, tamoxifen and doxorubicin were used as positive controls. Library compounds were measured for their ability to cause the activation of caspase 3/7 in the cell line, as reflected by an increase in luminescence signal, in a concentration-dependent manner. Data were normalized to the controls for basal activity (DMSO only) and 100% stimulation (100 uM tamoxifen). AC50 values were determined from concentration-response data modeled with the standard Hill equation.
# qHTS protocol for caspase 3/7 assay in HepG2 cells
# [Step] [Parameter] [Value] [Description]
# 1. Reagent; 5 uL; 1500 HepG2 cells/well
# 2. Time; 5 hr; 37 °C incubation
# 4. Controls; 23 nL; Tamoxifen 0.23 uM to 100 uM & Doxorubicin 7.0 pM to 100 uM
# 5. Time; 16 hr; 37 °C incubation
# 6. Reagent; 5 uL; Caspase-Glo 3/7 reagent
# 7. Time; 20 min; Room Temperature
# 8. Detection; Luminescence; Viewlux plate reader
# Keywords: caspase 3/7, apoptosis, HepG2 cell line, luminescence, NTPHTS, NTPHTS_NCGC, NIEHS, EPA, DSSTox, MLSMR, MLSCN, NIH Roadmap, qHTS, NCGC
Compound,caspase-3 activation [%],outcome
OCCCBr,0.0133,
CCCCOC(=O)c1ccccc1C(=O)OCc1ccccc1,0.381,
CCCCCCCCc1ccc(O)cc1,2.02,
O=S(=O)(c1ccc(Cl)cc1)c1ccc(Cl)cc1,,inactive
O=[N+]([O-])c1c2ccccc2cc2ccccc12,0.475,
O=[N+]([O-])c1c(Cl)c(Cl)cc(Cl)c1Cl,0.533,
CCOCCOC(C)=O,0.00153,
O=[N+]([O-])c1cc([N+](=O)[O-])c2ccccc2c1,-0.205,
CN(C)NC(=O)CCC(=O)O,-0.208,
CC(=O)[O][Hg][c]1ccccc1,-3.92,
O=C(O)C(Cl)Cl,0.115,
C=CC(=O)NCNC(=O)C=C,0.679,
Cc1cc(O)ccc1Cl,-0.374,
Nc1ccc([N+](=O)[O-])cc1,-0.512,
CCOP(=O)(NC(C)C)Oc1ccc(SC)c(C)c1 (stereo not given),-1.07,
CCCCC(CC)COC(=O)c1ccccc1C(=O)OCC(CC)CCCC (stereo not given),-0.342,
Nc1ccc(Cl)cc1,0.896,
CN(C)[C@@H]1C(=O)C(C(N)=O)=C(O)[C@@]2(O)C(=O)C3=C(O)c4c(O)cccc4[C@@](C)(O)[C@H]3[C@H](O)[C@@H]12,-0.875,
O=C(O)COc1ccccc1,-0.508,
Nc1ccc(Sc2ccc(N)cc2)cc1,1.43,
c1cc2ccc3cccc4ccc(c1)c2c34,-0.125,
C1CCC(NC2CCCCC2)CC1,,inactive
COC(C)(C)CCCC(C)C/C=C/C(C)=C/C(=O)OC(C)C (stereo not given),0.331,
CC(C)(O)C(=O)Nc1ccc([N+](=O)[O-])c(C(F)(F)F)c1,-0.646,
COc1ccc(C(c2ccc(OC)cc2)C(Cl)(Cl)Cl)cc1,,inactive
